According to the supplement of paper PMC13380429:
Values without a mark were called inactive.

The compounds below were run on Vero E6 infected with SARS-CoV-2 (assay: inhibition of SARS-CoV-2 cytopathic effect; higher = more antiviral protection, active = above 15). Details: 833.33 nM; 48 h.

Row | SMILES | inhibition of SARS-CoV-2 cytopathic effect
1 | Cn1cc(C(F)(F)F)nc1-c1ccc(OCC(O)CNCCOc2ccc(O)c(C(N)=O)c2)cc1 (stereo not given) | -1.37%
2 | CC(C)C[C@H](NC(=O)[C@@H](Cc1c[nH]c2ccccc12)NC(=O)[C@H](Cc1ccc(O)cc1)NC(=O)[C@H](CO)NC(=O)[C@H](Cc1c[nH]c2ccccc12)NC(=O)[C@H](Cc1c[nH]cn1)NC(=O)[C@@H]1CCC(=O)N1)C(=O)N[C@@H](CCCNC(=N)N)C(=O)N1CCC[C@H]1C(=O)NCC(N)=O [triptorelin] | 2.17%
3 | CC(=O)Nc1ccc(S(=O)(=O)c2ccc(NC(C)=O)cc2)cc1 [acedapsone] | -1.51%
4 | CC(C(=O)O)c1ccc2c(c1)CC(=O)c1ccccc1S2 (stereo not given) [zaltoprofen] | 0.28%
5 | CC(C)CN(C[C@@H](O)[C@H](Cc1ccccc1)NC(=O)O[C@H]1CCOC1)S(=O)(=O)c1ccc(N)cc1 [amprenavir] | -1.76%
6 | CCc1cc2c(s1)-n1c(C)nnc1CN=C2c1ccccc1Cl [etizolam] | 3.16%
7 | CN(C)CCN1C(=O)c2cccc3cc(NC(N)=O)cc(c23)C1=O [unbs-5162] | 0.4%
8 | COc1ccc(-c2cc(=O)c3c(OC)c(OC)c(OC)c(OC)c3o2)cc1OC [nobiletin] | -2.1%
9 | CC(=O)c1ccc2c(c1)N(CCCN1CCC(CCO)CC1)c1ccccc1S2 [piperacetazine] | 0.28%
10 | Cc1nnc(C(=O)NC(C)(C)c2nc(C(=O)NCc3ccc(F)cc3)c(O)c(=O)n2C)o1 [raltegravir] | 1.2%
11 | O[C@@H]1CO[C@H]2[C@@H]1OC[C@@H]2O [isosorbide] | 3.22%
12 | O=C1c2ccccc2CCC1CNCCc1ccc(O)cc1 (stereo not given) | -0.45%
13 | COCC(=O)Nc1c(I)c(C(=O)NCC(O)CO)c(I)c(C(=O)N(C)CC(O)CO)c1I (stereo not given) [iopromide] | -0.15%
14 | Clc1ccccc1CNC[C@H]1CC[C@H](CNCc2ccccc2Cl)CC1 | -3.17%
15 | CC[n+]1c(-c2ccccc2)c2cc(N)ccc2c2ccc(N)cc21 [homidium] | 0.35%
16 | Cc1ccc(O)c(N=Nc2ccccc2)n1 | 0.01%
17 | CCCCn1c(-c2ccccc2)nc(-c2ccccc2)c1CN(Cc1ccc2c(c1)OCO2)Cc1ccc2c(c1)OCO2 | 0.71%
18 | COc1cc2cc(c1Cl)N(C)C(=O)C[C@H](OC(=O)C(C)C)[C@]1(C)O[C@@H]1[C@H](C)[C@@H]1C[C@@](O)(NC(=O)O1)[C@H](OC)/C=C/C=C(\C)C2 [ansamitocin-p-3] | -0.53%
19 | Cc1ccc(-c2cn3c4c(sc3n2)CCCC4)cc1 [pifithrin-cyclic] | 0.25%
20 | C#Cc1cccc(Nc2ncnc3cc(OCCOC)c(OCCO)cc23)c1 | -4.18%

Row | SMILES | inhibition of SARS-CoV-2 cytopathic effect
21 | CN1C[C@H](C(=O)N[C@]2(C)O[C@@]3(O)[C@@H]4CCCN4C(=O)[C@H](Cc4ccccc4)N3C2=O)C[C@@H]2c3cccc4[nH]cc(c34)C[C@H]21 [dihydroergotamine] | -0.8%
22 | CNC(=O)[C@H]1O[C@@H](n2cnc3c(NCc4cccc(I)c4)nc(Cl)nc32)[C@H](O)[C@@H]1O | 2.83%
23 | CCCCC(CC)CCC(CC(C)C)OS(=O)(=O)O (stereo not given) [sodium-tetradecyl-sulfate] | 1.74%
24 | CCc1nn(CCCN2CCN(c3cccc(Cl)c3)CC2)c(=O)n1CCOc1ccccc1 [nefazodone] | 0.6%
25 | CCCS(=O)(=O)Nc1ccc(F)c(C(=O)c2c[nH]c3ncc(-c4ccc(Cl)cc4)cc23)c1F [vemurafenib] | 2.45%
26 | N[C@H](C(=O)O)c1cc(O)no1 [ibotenic-acid] | -0.13%
27 | O=[N+]([O-])/N=C1\NCCN1Cc1ccc(Cl)nc1 [imidacloprid] | 5.42%
28 | Cc1nc(Nc2ncc(C(=O)Nc3c(C)cccc3Cl)s2)cc(N2CCN(CCO)CC2)n1 [dasatinib] | -12.6%
29 | CCOP(=S)(OCC)Oc1ccc2c(C)c(Cl)c(=O)oc2c1 [coumophos] | -2.21%
30 | O=C1NC(=O)C(c2cnc3ccccn23)=C1c1cn2c3c(cc(F)cc13)CN(C(=O)N1CCCCC1)CC2 | 16% (active)
31 | CCOC(=O)C(=O)Nc1cccc(OC)c1C(N)=O | 2.83%
32 | Cc1cc(OI)c(C(C)C)cc1-c1cc(C(C)C)c(OI)cc1C [thymol-iodide] | 1.69%
33 | Nc1n[nH]c2nc3ccccc3nc12 [CDK1-5-inhibitor] | 0.94%
34 | CC(C)(C)c1cc(NC(=O)Nc2ccc(-c3cn4c(n3)sc3cc(OCCN5CCOCC5)ccc34)cc2)no1 [quizartinib] | -4.72%
35 | COc1cc(NS(=O)(=O)c2ccc(N)cc2)nc(OC)n1 [sulphadimethoxine] | -1.94%
36 | NC(=O)c1ncn([C@@H]2O[C@H](CO)[C@@H](O)[C@H]2O)n1 [ribavirin] | -0.66%
37 | Cc1nc(Nc2ccc(F)cc2)nc(N2CCc3ccccc3C2C)c1C (stereo not given) [revaprazan] | 1.17%
38 | CN1CCCC(n2nc(Cc3ccc(Cl)cc3)c3ccccc3c2=O)CC1 (stereo not given) [azelastine] | -2.95%
39 | O=C1N=C2SCCN2C(=O)C1Cc1ccc(Cl)cc1 (stereo not given) [nuclomedone] | 0.58%
40 | CO[C@@]12[C@H](COC(N)=O)C3=C(C(=O)C(C)=C(N)C3=O)N1C[C@@H]1N[C@@H]12 [mitomycin-C] | -1.53%
